The source of these data is PubChem BioAssay.

A number with no mark means an inactive call. The source made the active and inactive calls.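 Rule for the calls: active = compounds that lower survival of HCT116 colon cancer cells in the luminescence readout, no numeric limit stated; inactive = the rest.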

This assay in a line: HCT116 colon cancer cell growth inhibition, primary screen, CellTiter-Glo luminescence, NPC library (AID 1117342). The settings on record: at 20 µM (top of the series). Background: In ATP-based viability assays light output follows the ATP content of the culture.
On to `Cc1cccc(C)c1OCC(C)N` (stereo not drawn), for which the inhibition of viability was 5.27%.
As for `COc1ccc(C2CNC(=O)C2)cc1OC1CCCC1` (stereo not drawn), the inhibition of viability was 13.6%.
In the case of `CNS(=O)(=O)Cc1ccc2[nH]cc(CCN(C)C)c2c1`, the inhibition of viability was -2.93%.
For the compound `Nc1nc(F)nc2c1ncn2[C@@H]1O[C@H](CO)[C@@H](O)[C@@H]1O`, the inhibition of viability is 38%.
Under `CCCCN(CCCC)CCC(O)c1cc2c(Cl)cc(Cl)cc2c2cc(C(F)(F)F)ccc12` (stereo not drawn) stands 105% (active); under `CCN1CC(CCN2CCOCC2)C(c2ccccc2)(c2ccccc2)C1=O` (stereo not drawn), 17%; under `OCc1cccnc1`, -9.5%.
Take `Cc1ccsc1C(=CCCN1CCC[C@@H](C(=O)O)C1)c1sccc1C`: the inhibition of viability is 25%.
Take `NS(=O)(=O)Cc1noc2ccccc12`: the inhibition of viability is 4.9%.
The figure for `CCN(CC)CC1CCCCN1CC(=O)N1c2ccccc2C(=O)Nc2cccnc21` (stereo not drawn) is 1.17%.
As to `CN(C)CCCSc1ccccc1NC(=O)/C=C/c1ccccc1`, the inhibition of viability is 25.5%.
With `CCc1oc2ccccc2c1C(=O)c1cc(Br)c(O)c(Br)c1`, the inhibition of viability is 124% (active).
Regarding `Cc1c[nH]c2ccccc12`, the inhibition of viability was 10.3%.
The figure for `O=NN(CCCl)C(=O)NC1CCCCC1` is -0.2%; for `CCCN1CCCC[C@H]1C(=O)Nc1c(C)cccc1C` it is 3.1%; for `CCCc1c(OCCCCc2nn[nH]n2)ccc(C(C)=O)c1O` it is 54.3% (active).
Regarding `CCOC(=O)[C@H](CCc1ccccc1)N[C@@H](C)C(=O)N1[C@H](C(=O)O)C[C@@H]2CCC[C@@H]21`, the inhibition of viability is 6.1%.
`CN1CCN(c2c(F)cc3c(=O)c(C(=O)O)cn4c3c2SCC4)CC1`: the inhibition of viability was 7.2%.
The figure for `CN(CCCN1c2ccccc2CCc2ccccc21)CC(=O)c1ccc(Cl)cc1` is 33.2%; for `CNCCCCOc1ccccc1Cc1ccccc1` it is 95.4% (active); for `CCC1=C(C)CN(C(=O)NCCc2ccc(S(=O)(=O)NC(=O)NC3CCC(C)CC3)cc2)C1=O` (stereo not drawn) it is 2.4%.
For `Cc1cnc(NC(=O)C2=C(O)c3ccccc3S(=O)(=O)N2C)s1`, the inhibition of viability is 19.1%.
`CCOC(=O)OC(C)OC1=C(C(=O)Nc2ccccn2)N(C)S(=O)(=O)c2ccccc21` (stereo not drawn): the inhibition of viability is 8.6%.
`CCOC(=O)c1ncn2c1CN(C)C(=O)c1cc(F)ccc1-2`: the inhibition of viability is 0.15%.
For `CC(=O)OCC(=O)NCCCOc1cccc(CN2CCCCC2)c1`, the inhibition of viability is -15.6%.
With `CC(C)NCC(O)COc1ccc(CCOCC2CC2)cc1` (stereo not drawn), the inhibition of viability was 14.2%.
`CN1[C@@H]2CC[C@H]1CC(OC(=O)c1c[nH]c3ccccc13)C2` (stereo partly drawn): the inhibition of viability was 57.8% (active).
As to `Nc1nc2c(ncn2CCC(CO)CO)c(=O)[nH]1`, the inhibition of viability is 6.65%.
`C/C=C1\[C@H]2C=C(C)C[C@]1(N)c1ccc(=O)[nH]c1C2`: the inhibition of viability is 3.1%.
On to `CNNCc1ccc(C(=O)NC(C)C)cc1`, for which the inhibition of viability was -1.9%.
In the case of `CC(C)(O)c1ccccc1CC[C@@H](SCC1(CC(=O)O)CC1)c1cccc(/C=C/c2ccc3ccc(Cl)cc3n2)c1`, the inhibition of viability was 114% (active).
Turning to `CC[N+](C)(CC)CCOC(=O)C(O)(c1ccccc1)C1CCCCC1` (stereo not drawn), the inhibition of viability was 0.4%.
On to `CC1(C)O[C@@H]2C[C@H]3[C@@H]4C[C@H](F)C5=CC(=O)C=C[C@]5(C)[C@@]4(F)[C@@H](O)C[C@]3(C)[C@]2(C(=O)CO)O1`, for which the inhibition of viability is 19.8%.
The figure for `CNCC(O)c1ccc(O)c(O)c1` (stereo not drawn) is 29%; for `CC(C)(C)NC(=O)[C@@H]1CN(Cc2cccnc2)CCN1C[C@@H](O)C[C@@H](Cc1ccccc1)C(=O)N[C@H]1c2ccccc2C[C@H]1O` it is 10%.
With `Oc1cccc2[nH]ccc12`, the inhibition of viability is 9.6%.
Turning to `COc1cc2c(cc1OC)C(=O)C(CC1CCN(Cc3ccccc3)CC1)C2` (stereo not drawn), the inhibition of viability was 49.6%.
As for `CCN(CC)CCNC(=O)c1cc(Cl)c(N)cc1OC`, the inhibition of viability is -2.1%.
